The text below walks through data of PubChem BioAssay (NCI).

About 83,000 compounds went through this panel and 20% of them were active in at least one assay; those are over-represented in the sample as a whole.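 Cell lines were cultured in 96-well plates, exposed to a single compound concentration, and assessed for percent growth 48 hours later.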 Values without a mark were called inactive. Calls of active or inactive are those of the source. The calls were made as follows: active = growth percent below 10; inactive = the rest.

Assay in all cases: NCI-60 one-dose screen, 48 h (100 = growth as untreated, 0 = no growth, -100 = all killed)
What all share (settings): 10 µM unless noted

In experiment [1] the test system is NCI-H23 lung.
In experiment [2] the test system is NCI-H226 lung.
The subject of experiment [3] is NCI-H322M lung.
The subject of experiment [4] is HOP-62 NSCLC.
The subject of experiment [5] is NCI-H460 lung.
Experiment [6] deals with HOP-92 NSCLC.
In experiment [7] the test system is NCI-H522 lung.
The subject of experiment [8] is A549/ATCC NSCLC.
For experiment [9], the system named is 786-0 renal.
For experiment [10], the system named is COLO 205 colon.

With `CCCC(C)(C)COC(=O)c1cccc(N)c1`, the growth is 103% in [1]; 87.8% in experiment [2]; 80.9% in experiment [3]; 92.5% in experiment [4]; 108% in [5]; 85% in experiment [6]. Besides, the growth in experiment [7] is 60.6%; in experiment [8] it was 89.7%; in experiment [9] it was 93.6%; in experiment [10], 110%.

Consider `COc1ccc(/C=C/C(=O)c2ccc(NC(=O)CSc3nnc(-c4cc(OC)c(OC)c(OC)c4)o3)cc2)cc1`, for which the growth in experiment [1] was -17% (active); in [2] it was 12.9%; in [3] it was 20.2%; in [4], 43.8%; in experiment [5], 14.5%; in [6], -55.4% (active). Besides, the growth in experiment [7] is -76.4% (active); in experiment [8] it was 7.85% (active); in experiment [9], -58.4% (active); in [10], -61.1% (active).

Regarding `CCn1c(SC)nnc1-c1cc2c([nH]c3ccccc32)c(-c2cccc(O)c2)n1`, the growth in [1] was 39.8%; in [2] it was 51.3%; in experiment [3], 50.1%; in experiment [4], 18.3%; in [5], 9.54% (active); in [6] it was -1.11% (active). For the same molecule, the growth in [7] is 5.8% (active); in experiment [8] it was 26.5%; in [9] it was 1.6% (active); in experiment [10] it was 87.7%.

Regarding `O=C(Nc1cccc(-n2ccc3c(NC(=O)c4ccccc4)ncnc32)c1)Nc1ccc(Cl)c(C(F)(F)F)c1`, the growth in experiment [1] was 31.9%; in experiment [2] it was 55.1%; in experiment [3], 60.2%; in [4] it was 56.8%; in [5], 14.4%; in experiment [6] it was 29.2%. The growth in experiment [7] is 11.8%; in [8] it was 28.3%; in [9], 53.2%; in experiment [10] it was 20.9%.

As to `CNC(=O)NN`, the growth in [1] is 98.2%; in experiment [2] it was 103%; in experiment [3], 103%; in experiment [4], 94.7%; in experiment [5], 105%; in experiment [6] it was 82.5%. For the same molecule, the growth is 104% in experiment [7], 98.9% in [8], 107% in [9] and 94.5% in experiment [10].

With `CCCCOc1nc2ccc(Cl)cc2cc1/C=C/C(=O)/C=C/c1ccc(Cl)cc1`, the growth in experiment [1] was 79.8%; in experiment [2] it was 92.9%; in experiment [3], 95.7%; in experiment [4], 101%; in experiment [5], 103%; in [6], 87.1%. Further, the growth is 74.8% in [7], 84.4% in experiment [8], 94.1% in experiment [9] and 62% in [10].

With `Clc1ccc2c(c1)nnn1c3ncccc3c(Br)c21`, the growth in experiment [1] is 81.1%; in [2] it was 90.1%; in experiment [3], 88.5%; in experiment [4], 63.7%; in [5], 78.6%; in experiment [6], 42.9%. The growth in experiment [7] was 67.8%; in experiment [8] it was 89.6%; in experiment [9], 56.6%; in experiment [10] it was 88.9%.

Turning to `CC1(C)Cc2c(Br)c(Br)c(Br)c(OCC(O)CN3CCN(c4ccccn4)CC3)c2O1` (stereo not given), the growth in experiment [1] was 80.9%; in [2], 91.7%; in [3] it was 57.6%; in experiment [4] it was 102%; in experiment [5], 88%; in experiment [6], -5.32% (active). Besides, the growth in experiment [7] was 60.9%; in experiment [8], 80.4%; in experiment [9], 31.3%; in experiment [10] it was 114%.

In the case of `O=C(Nc1ccc(-n2cc(-c3ccncc3)c(-c3ccc(O)c(Cl)c3)n2)cc1)Nc1cc(C(F)(F)F)cc(C(F)(F)F)c1`, the growth in experiment [1] was 47.5%; in [2], 87.8%; in experiment [3], 51.5%; in [4] it was 71.5%; in experiment [5] it was 49.3%; in [6] it was 2.56% (active). Moreover, the growth in [7] is 79.5%; in experiment [8], 53.6%; in experiment [9], 50.5%; in experiment [10], 28.6%.

Turning to `C=C1C(=O)O[C@H]2[C@H]1CC/C(CNC(=O)/C1=C/CC[C@@]3(C)O[C@H]3[C@H]3OC(=O)C(=C)[C@@H]3CC1)=C\CC[C@@]1(C)O[C@@H]21`, the growth in experiment [1] is 99.6%; in experiment [2], 92.4%; in experiment [3], 96%; in experiment [4] it was 93.8%; in experiment [5], 104%; in experiment [6], 84.5%. In addition, the growth is -28.3% (active) in [7], 91% in [8], 93.1% in experiment [9] and 71.8% in [10].

For the molecule `CCCCCCCCCCCCCCCCNc1ccccc1`, the growth in experiment [1] is 102%; in experiment [2], 99.8%; in experiment [3], 83.8%; in experiment [4] it was 105%; in experiment [5], 105%; in [6] it was 97.7%. For the same molecule, the growth in experiment [7] was 64.6%; in experiment [8] it was 59.7%; in experiment [9], 81.4%; in [10], 113%.

For the molecule `Nc1ncnc2c1ccn2-c1cccc(NC(=O)c2cccc(C(F)(F)F)c2)c1`, the growth in experiment [1] is 90.6%; in [2], 70.2%; in experiment [3] it was 55.8%; in experiment [4] it was 91.7%; in experiment [5], 45.8%; in experiment [6], -1.72% (active). Besides, the growth is 56.2% in experiment [7], 50.7% in [8], 101% in experiment [9] and 75.7% in experiment [10].

In the case of `COc1ccc(/C(=C/c2cc(OC)c(OC)c(OC)c2)[N+](=O)[O-])cc1`, the growth in [1] is 24.1%; in experiment [2], 3.77% (active); in experiment [3], 86.7%; in [4] it was 68.3%; in experiment [5], 13%; in experiment [6], -24.6% (active). The growth in experiment [7] was -37% (active); in experiment [8] it was 65.8%; in experiment [9] it was -44.3% (active); in experiment [10], -51.5% (active).
